We go through 93 molecules from PubChem BioAssay AID463173 (ICCB-Longwood Screening Facility, Harvard Medical School, 2010).

The campaign covered roughly 52,000 compounds. About 4,300 (8.3%) were called active. This is one part of a sample in which actives are shown more often than they occur. Cut-off read from the data, not from the text of the source: active = survival mostly below about 52% (no sharp cut-off); inactive = mostly above about 56%.

The test system of this assay is DeltatarO mutant. Put plainly: growth inhibition of S. aureus wild type versus tarO mutant, primary screen, teichoic acid synthesis inhibitors, RN4220, OD600 (AID 463173). The following applies: OD600, 18 h, active compounds read low, screened at 18.75 µg/mL (by protocol).
With `O=C(NC1CCCC1)c1ccc(CSc2nc3ccncc3n2Cc2ccc(F)cc2)cc1`, the survival was 68% (inactive).

Regarding `O=C(NCCc1ccc(Cl)cc1)c1ccc2c(c1)N(Cc1ccccc1F)C(=O)c1ccccc1S2(=O)=O`, the survival was 79% (inactive).

Take `Cc1c(C(=O)N2CCOCC2)sc(NC(=O)c2ccc3c(c2)OCO3)c1C#N`: the survival is 90% (inactive). In the case of `CCn1c(=O)c2sccc2n2c(CCC(=O)Nc3ccc(F)cc3)nnc12`, the survival is 82% (inactive). Under `O=C(CCC(=O)N1CC2CCCN2c2ccccc21)NCc1ccccc1` (stereo not drawn) stands 74% (inactive). To `CCN(CC)CCCNC(=O)Cc1ccc(NC(=O)N2CCCCc3ccccc32)cc1` belongs 79% (inactive); to `COc1cc(NC(=O)CN2CCCN(S(=O)(=O)c3ccc(F)cc3)CC2)cc(OC)c1`, 74% (inactive); to `CCc1nn(CC(=O)N2CCCCC2)c(=O)c2cc3sccc3n12`, 65% (inactive). To `CCOC(=O)c1c(C)[nH]c(C)c1S(=O)(=O)N(C)CC(=O)Nc1ccc(C)cc1C` belongs 95% (inactive); to `COc1ccc(CCNC(=O)c2c(Nc3ccccc3C)sc(C(=O)c3ccccc3)c2N)cc1OC`, 66% (inactive); to `CCc1ccc(C2NC(=O)c3[nH]nc(-c4cccc(OC)c4)c32)cc1` (stereo not drawn), 54% (inactive).

Regarding `Cc1cccnc1Nc1nc(-c2cccnc2)cs1`, the survival is 48% (inactive). To `O=C(CN(Cc1ccccc1)C(=O)Cn1nnc(-c2ccc(F)cc2)n1)NC1CCCC1` belongs 70% (inactive); to `Cc1ccc2nc(/C(C#N)=C/c3ccc(-c4cccc(Cl)c4)o3)[nH]c2c1`, 6% (active). As to `COc1ccc(NC(=O)c2c(NC(=O)Cc3ccccc3)sc3c2CCCC3)cc1`, the survival was 124% (inactive). To `COc1ccc(-n2c(SCC(=O)NCc3ccccc3)nc3c([nH]c4ccccc43)c2=O)cc1` belongs 93% (inactive). Under `Cc1nc2ccc(S(=O)(=O)N(C)CC(=O)Nc3ccc(C(C)C)cc3)cc2s1` stands 113% (inactive).

Regarding `N#Cc1c(-n2ncnc2-c2ccc(Br)cc2)sc2c1CCCCC2`, the survival is 2% (active). Take `COc1ccc(CCNC(=O)c2c[nH]n3c(=O)c(Cc4ccccc4Cl)c(C)nc23)cc1OC`: the survival was 32% (active).

Turning to `COc1cc2c(cc1OC)C(CC(=O)Nc1ccccc1)C(=O)NN=C2C` (stereo not drawn), the survival is 103% (inactive). As for `COc1ccc(N2C(=O)CC(N3CCCCC3C)C2=O)cc1` (stereo not drawn), the survival is 106% (inactive). Under `CCc1nn(CCCC(=O)NCc2ccc(OC(C)C)cc2)c(=O)c2cc3occc3n12` stands 77% (inactive). To `COc1ccc(OC)c(CNC(=O)c2cc(=O)[nH]c3ccc(S(=O)(=O)N4CCCCC4C)cc23)c1` (stereo not drawn) belongs 6% (active). `Cc1ccc(Cl)cc1NC(=O)c1oc2ccc(S(=O)(=O)N3CCCCCC3)cc2c1C`: the survival is 93% (inactive).

As to `COc1cc(OC)c(NC(=O)CCn2cccn2)cc1Cl`, the survival was 79% (inactive). Take `Cc1ccc(CN(Cc2ccco2)C(=O)COc2cc(C)c(Cl)c(C)c2)cc1`: the survival was 58% (inactive). Take `COc1ccc(CCNC(=O)CN(c2ccccc2)S(=O)(=O)N(C)C)cc1OC`: the survival is 62% (inactive). Under `CC(=O)Nc1cccc(NC(=O)Cc2csc(COc3cccc(C)c3)n2)c1` stands 89% (inactive); under `CCN(CC)C(=O)Cn1c(SCCOc2ccc(Cl)cc2)nc2ccccc21`, 43% (active); under `Cc1cccc(NC(=O)NC2COc3ccccc3C2)c1C` (stereo not drawn), 69% (inactive). Under `N#CCOc1nc(OCC#N)nc(OCC#N)n1` stands 1% (active); under `COc1ccc(-c2cc(C(F)(F)F)nc(SCC(=O)NCC(C)C)n2)cc1OC`, 137% (inactive).

As to `O=C(Cn1nc(-c2ccc(Cl)cc2)c2ccccc2c1=O)NCCN1CCOCC1`, the survival was 97% (inactive). Under `CCC(C(=O)Nc1cc(OC)cc(OC)c1)n1nc(-c2ccc(C)c(C)c2)ccc1=O` (stereo not drawn) stands 75% (inactive); under `COc1cccc(-c2cn3c(n2)sc2cc(C(=O)NCCCc4ccccc4)ccc23)c1`, 54% (inactive).

As to `CCOc1ccc(CNC(=O)Cc2ccc(NC(=O)N3CCCCc4ccccc43)cc2)cc1OC`, the survival is 85% (inactive). Under `O=C1CSC(=Nc2cccc(C(=O)O)c2)N1` stands 82% (inactive); under `CCc1cc(=O)oc2cc(C)c3c(-c4ccc(F)cc4)coc3c12`, 33% (active). Regarding `CCN(CC)CCOC(=O)c1ccc(NC(=O)c2cc3cc(OC)ccc3oc2=O)cc1`, the survival is 73% (inactive). To `COc1ccc(C(=O)/C=C/c2cn(CC(O)CN3CCCCCC3)c3ccccc23)cc1OC` (stereo not drawn) belongs 80% (inactive); to `COC(=O)c1cnn2c(C)c(Cc3c(C)cc(C)cc3C)c(C)nc12`, 83% (inactive); to `O=c1n(Cc2ccc([N+](=O)[O-])cc2)c2ccccc2c2nc(-c3ccccc3)nn12`, 129% (inactive). Under `Cc1cc(C)c(NC(=O)CSc2nccn2-c2cccc(Cl)c2)c(C)c1` stands 73% (inactive); under `O=C(NCc1cccs1)c1ccc(Cn2c(SCc3ccccc3)nc3cccnc32)cc1`, 71% (inactive).

`O=c1c2c3c(sc2nnn1Cc1ccc(Br)cc1)CCCC3`: the survival is 37% (active).

Turning to `CCOc1ccc(C2Nc3ccccc3-c3nnc(SCc4ccccc4)nc3O2)cc1OC` (stereo not drawn), the survival is 50% (inactive). To `O=C(Nc1c(C(=O)Nc2cccc(C(F)(F)F)c2)oc2ccccc12)c1cc(=O)c2ccccc2o1` belongs 78% (inactive). To `CCCNC(=O)c1c2c(nc3ccccc13)C(=O)N(C1CCCCC1)C2` belongs 75% (inactive). Under `COc1ccccc1-c1cc(C(=O)NCc2ccccc2)c2c(-c3ccc(C)cc3)[nH]nc2n1` stands 80% (inactive); under `O=C(COc1ccccc1[N+](=O)[O-])N1CCC(c2nc3ccccc3o2)CC1`, 79% (inactive); under `COC(=O)c1sccc1S(=O)(=O)N1CCN(c2ccccc2OC)CC1`, 74% (inactive).

With `Cc1ccc(-n2c(=O)c3c(C)c(C(=O)N(C)C)sc3n(CC(=O)C(C)(C)C)c2=O)cc1C`, the survival is 107% (inactive).

As for `Cc1ccc(CN2CCSc3ccc(C(=O)Nc4ccc(C)cc4)cc32)cc1`, the survival was 105% (inactive). Under `COc1ccc(CCNC(=O)Cn2ncc3c(=O)oc4ccccc4c32)c(OC)c1` stands 89% (inactive); under `CC(C)n1nnnc1SCC(=O)c1ccc2c(c1)OCCO2`, 87% (inactive). Under `Cc1ccc(Cl)cc1NC(=O)CCC(=O)NCc1ccco1` stands 74% (inactive); under `CCC(C)NC(=O)C1CCN(S(=O)(=O)c2ccc3c(c2)CCCN3C(C)=O)CC1` (stereo not drawn), 67% (inactive). Under `CCCC(=O)Nc1cc(-c2nc3cccnc3s2)ccc1C` stands 109% (inactive); under `O=C(Nc1cccc(Cl)c1)c1ccc2c(c1)CCN2S(=O)(=O)c1ccccc1`, 41% (active).

`CCOc1cc(C2Sc3ccccc3NC3=C2C(=O)c2ccccc23)ccc1O` (stereo not drawn): the survival was 48% (inactive). For the molecule `Cc1ccc(-c2cn3c(n2)sc2cc(C(=O)N4CCCCC4)ccc23)cc1`, the survival was 79% (inactive).

On to `Cc1oc(-c2ccc(C(=O)NCc3ccccc3)cc2)nc1CS(=O)(=O)c1ccccc1`, for which the survival is 88% (inactive).

Turning to `COc1ccc(CCNC(=O)c2nc(SCc3ccc(F)cc3)ncc2Cl)cc1OC`, the survival is 46% (active).

On to `Cc1ccc2[nH]cc(C(c3ccccc3)c3cccs3)c2c1` (stereo not drawn), for which the survival was 12% (active).

Turning to `COc1ccc(CCN(Cc2cc3cc(C)ccc3n3nnnc23)C(=O)N(C)C)cc1OC`, the survival is 86% (inactive). Under `CC(C)Oc1ccc(CNC(=O)Nc2ccc3c(c2)N(C)C(=O)c2ccccc2S3)cc1` stands 94% (inactive); under `CCCCN(c1ccccc1)c1ncnc2c1cnn2-c1ccc(Cl)cc1`, 87% (inactive). To `CCOC(=O)c1c(-c2ccccc2)oc2ccc(NS(=O)(=O)c3ccc(C)cc3C)cc12` belongs 47% (inactive); to `CCC1CCCCN1S(=O)(=O)c1ccc(C(=O)Nc2sc3c(c2C(N)=O)CCC3)cc1` (stereo not drawn), 68% (inactive). To `Cc1cccc(OC(=O)c2snnc2C)c1` belongs 88% (inactive); to `COc1ccccc1CNC(=O)C1CCN(c2nnc(C)c3c(C)n(-c4ccccc4)nc23)CC1`, 104% (inactive). For the molecule `Cc1ccc(Cn2c(=O)n(-c3cccc(C(F)(F)F)c3)c(=O)c3c(C)c(C)sc32)c(C)c1`, the survival was 97% (inactive). As to `COc1ccc(NC(=O)/C(C#N)=C/c2ccc(OCc3cc(=O)n4nc(C)sc4n3)cc2)cc1`, the survival was 61% (inactive). Under `CCN(CC)CCNC(=O)c1ccc(-n2c(-c3ccccc3)cc3c2CCCC3)cc1` stands 8% (active).

For `CCNC(=O)Nc1ccc2nc(C)n(Cc3cccc(Cl)c3)c(=O)c2c1`, the survival is 104% (inactive). Under `CCCc1nn2c(=O)cc(COC(=O)c3cccc(NC(=O)COc4ccc(F)cc4)c3)nc2s1` stands 99% (inactive); under `CCCCN(CC)C(=O)CCn1c(=O)c2cccn2c2cccnc21`, 70% (inactive). To `CCNC(=O)NC1(C(=O)N2CCC(Cc3ccccc3)CC2)CCCCC1` belongs 87% (inactive).

Turning to `Cc1cccc(N(CC(=O)NCCSCc2ccc(Cl)cc2)S(C)(=O)=O)c1C`, the survival is 33% (active). To `COc1ccc(NC(=O)CSc2nc3ccncc3[nH]2)c(OC)c1` belongs 95% (inactive); to `O=C(CSc1n[nH]c(-c2ccc(F)cc2)n1)N1CCN(c2ccc(F)cc2)CC1`, -5% (active). Under `CCOC(=O)c1cnc2c(ccc3ccccc32)c1Nc1ccc(N(C)C)cc1` stands 0% (active); under `Cc1cc(C)cc(NC(=O)CN(C)S(=O)(=O)c2ccc3c(c2)CCC(=O)N3)c1`, 90% (inactive).

Take `CC12CN3CC(C)(CN(C1)C3(C)CSc1c[nH]c3ccccc13)C2=O` (stereo not drawn): the survival is 76% (inactive). Under `COc1ccccc1-c1nc2c(c(SCc3ccc(F)cc3Cl)n1)Cc1c(CO)cnc(C)c1O2` stands 69% (inactive). Under `CC(=O)c1ccc(S(=O)(=O)Nc2cccc(-c3ccc(N4CCCCC4)nn3)c2)cc1` stands 80% (inactive); under `Cc1ccc(-c2nc(S(=O)(=O)c3ccccc3)c(N3CCN(c4ccccc4)CC3)o2)cc1`, 102% (inactive). To `COc1ccccc1NC(=O)COc1ccc(-c2nn(C)c(=O)c3ccccc23)cc1` belongs 37% (active); to `CC(NC(=O)C1CCN(C(=O)c2ccc(-n3ccc4ccccc43)s2)CC1)c1ccccc1` (stereo not drawn), 79% (inactive). As to `Cc1ccc(-c2nnn3c2nc(NCCc2ccc(Cl)cc2)c2ccccc23)cc1`, the survival was 82% (inactive). Consider `COc1ccc(-c2noc(N(c3nc(-c4ccc(OC)c(OC)c4)no3)c3ccccc3OC)n2)cc1OC`, for which the survival is 115% (inactive). To `Cc1ccc(C(=O)Nc2sc3c(c2C(=O)NCc2ccco2)CCC(C(C)(C)C)C3)cc1` (stereo not drawn) belongs 64% (inactive); to `CCc1ccccc1N1C(=O)N(CC(=O)c2ccc(OC)cc2)c2ccccc2S1(=O)=O`, 79% (inactive).
